The source of these data is the GenesisPotency data set.

Screen size: about 290,000 compounds; about 3,000 (1%) were called active. No stated cut-off is given here; in the data, active means inhibition mostly above about 36% (no sharp cut-off); inactive means mostly below about 34%. Shown is part of a subset that was picked to be rich in actives.

The target of this assay is T1, Nucleotide-binding oligomerization domain-containing protein 1, Homo sapiens (UniProt Q9Y239).
T1 sequence (whole entry): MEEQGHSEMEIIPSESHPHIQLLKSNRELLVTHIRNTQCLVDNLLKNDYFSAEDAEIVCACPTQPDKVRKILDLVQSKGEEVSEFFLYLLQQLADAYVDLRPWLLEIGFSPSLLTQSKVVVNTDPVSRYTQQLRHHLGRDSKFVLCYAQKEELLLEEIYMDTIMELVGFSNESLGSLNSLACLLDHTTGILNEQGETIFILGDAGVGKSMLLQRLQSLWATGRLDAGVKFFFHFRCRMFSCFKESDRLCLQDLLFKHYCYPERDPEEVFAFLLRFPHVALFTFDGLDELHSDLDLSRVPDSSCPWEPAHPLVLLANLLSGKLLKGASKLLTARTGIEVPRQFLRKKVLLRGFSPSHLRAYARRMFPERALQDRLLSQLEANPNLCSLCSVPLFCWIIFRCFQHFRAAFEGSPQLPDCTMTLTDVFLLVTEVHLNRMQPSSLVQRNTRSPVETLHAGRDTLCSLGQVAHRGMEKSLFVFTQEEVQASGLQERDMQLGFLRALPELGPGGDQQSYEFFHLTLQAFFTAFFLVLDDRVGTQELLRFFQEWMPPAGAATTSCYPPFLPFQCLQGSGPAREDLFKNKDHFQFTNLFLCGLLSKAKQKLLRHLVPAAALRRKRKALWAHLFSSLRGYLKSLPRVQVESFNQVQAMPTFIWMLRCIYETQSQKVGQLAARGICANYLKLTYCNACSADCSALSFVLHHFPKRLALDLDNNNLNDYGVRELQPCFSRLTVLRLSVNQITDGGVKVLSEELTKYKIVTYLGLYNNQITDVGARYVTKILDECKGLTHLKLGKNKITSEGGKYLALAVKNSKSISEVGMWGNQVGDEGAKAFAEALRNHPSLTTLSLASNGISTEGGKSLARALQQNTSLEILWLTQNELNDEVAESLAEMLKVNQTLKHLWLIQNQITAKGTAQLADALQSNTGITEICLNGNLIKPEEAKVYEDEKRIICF
The assay is described as follows: NOD1 signaling inhibitors, primary screen, cell-based, luminescence, uHTS (AID 1578).
As for `COc1ccc(CN(C)Cc2nc(Cc3cccc(F)c3)no2)c2cccnc12`, the call was active.
The value for `C(=N\Nc1nc2ccccc2s1)/c1ccccn1` was “active”; that for `COc1cccc(-n2nnnc2S(C)(=O)=O)c1` was “active”; that for `O=C(Nc1ccccc1C(=O)Nc1nnc(C(F)(F)F)s1)c1ccccc1` was “active”.
The value for `O=C(CCl)N1N=C(c2ccco2)CC1c1ccco1` (stereo unspecified) was “active”; that for `CCOC(=O)c1csc(Nc2nc3ccc(F)cc3s2)n1` was “active”.
Turning to `COc1ccc(CC(=O)Nc2cccc(-c3nnc(-c4ccc(C)cc4)o3)c2)cc1OC`, the result was active.
The value for `O=C(Nc1ccc(S(=O)(=O)N2CCCCC2)cc1)c1ccc(CN2CCc3ccccc3C2)cc1` was “active”.
The value for `Cc1cc(Br)ccc1NC(=O)CNC(=O)Cn1ncc(Cl)c(Cl)c1=O` was “active”; that for `CCOC(=O)c1sc(NC(=O)CSc2nc3c(cc2C#N)CCCCCC3)c(C#N)c1C` was “active”.
The value for `O=C(Oc1cc2oc(=O)cc(-c3ccccc3)c2cc1Cl)C1CCCCC1` was “active”; that for `CCCCN(CC)S(=O)(=O)c1ccc(C(=O)Nc2nnc(-c3cccs3)o2)cc1` was “active”; that for `COc1cc(C)c(Br)cc1S(=O)(=O)NCc1ccncc1` was “active”.
As to `COc1ccc(-c2c[n+]3c(n2-c2ccc(C)cc2)CCCCC3)cc1.[Br-]`, the call was active.
The value for `CC(=O)NC(=C(Cl)Cl)S(=O)(=O)c1ccccc1` was “active”; that for `O=C(C1CCC(CNS(=O)(=O)c2cccs2)CC1)N1CCN(c2ccc(Cl)cc2)CC1` (stereo unspecified) was “active”; that for `O=C(Cn1ncc(Cl)c(Cl)c1=O)N1CCc2ccccc21` was “active”.
The value for `N#Cc1c2ccc(O)cc2n2ccccc12` was “active”; that for `Br.CCCCCCCCCn1c2c(c(=N)c3c1CCC3)CCC2` was “active”.
As for `N#Cc1ccc(C(=O)Nc2nc(-c3cccs3)c(C(=O)C(F)(F)F)s2)cc1`, the call was active.
`Oc1c(I)cc(Cl)c2cccnc12`: the molecule was classed as active.
The value for `Cc1cnc(NC(=O)C2CC(=O)N(c3cccc(Cl)c3)C2)s1` (stereo unspecified) was “active”; that for `COc1ccc(CCNc2ncnc3cc(OC)c(OC)cc23)cc1OC` was “active”; that for `CCc1nnc(NC(=O)c2nc(S(=O)(=O)Cc3ccc(C)cc3)ncc2Cl)s1` was “active”.
The value for `O=C(CCl)N(Cc1cc(=O)[nH]c2ccccc12)c1ccccc1` was “active”; that for `O=c1c2c(nc3c(-c4cccc(Br)c4)c[nH]n13)CCCC2` was “active”.
The value for `COc1ccccc1NC(=O)c1cc2cc(Br)ccc2cc1O` was “active”.
Take `C=CCn1nc([N+](=O)[O-])nc1Sc1cccc2cccnc12`: the molecule was classed as active.
The value for `CC(C)N1C(=O)/C(=C/c2nc3ccccc3c(=O)n2-c2ccccc2)c2ccccc21` was “active”; that for `O=C(NC1CCCCC1)N1CCN(c2nc(-c3ccccc3)cs2)CC1` was “active”; that for `CC(=O)c1c(C)n(-c2ccccc2)c2ccc(O)cc12` was “active”.
The value for `O=C(Nc1ccc([N+](=O)[O-])cc1)Nc1nc(-c2ccc(Cl)s2)cs1` was “active”.
As for `Nc1c(Cl)ncnc1N/N=C/c1ccccn1`, the result was active.
On to `CN(Cc1ccccc1)C1=CC(=[N+]2CCCCC2)CC(C)(C)C1.[I-]`, for which the call was active.
The value for `Cc1c(C#N)c(NC(=O)CCl)n(Cc2cccs2)c1C` was “active”; that for `Cc1c(CCC(=O)O)c(=O)oc2cc(OCc3ccccc3Br)ccc12` was “active”.
The value for `O=C(N/N=C/c1ccc([N+](=O)[O-])s1)c1ccncc1` was “active”; that for `Cc1nc2sc(C(N)=O)c(N)c2c2c1CCCC2` was “active”.
Consider `CCCCCCc1cc2cc(S(=O)(=O)c3ccc(Cl)cc3)c(=O)oc2cc1O`, for which the outcome was active.
The value for `O=C(Nc1nnc(-c2ccc3c(c2)CCCC3)o1)c1ccc(Cl)cc1Cl` was “active”.
The value for `Cl.O=[N+]([O-])c1ccc2ncnc(N3CCN(Cc4ccc5c(c4)OCO5)CC3)c2c1` was “active”; that for `CN(Cc1ccccc1)C(=S)NC(=O)c1ccc(-c2ccccc2)cc1` was “active”; that for `O=C(Nc1nnc(-c2ccc(F)cc2)o1)c1cc(Cl)sc1Cl` was “active”.
The value for `O=C(NC(Nc1nc2ccc([N+](=O)[O-])cc2s1)(C(F)(F)F)C(F)(F)F)c1ccccc1Cl` was “active”; that for `O=[N+]([O-])c1cccc(NC(=S)Nc2nc(-c3ccc(Cl)cc3Cl)cs2)c1` was “active”.
On to `COc1ccccc1OCC(=O)OC/C(O)=C(\C#N)c1nc2ccccc2[nH]1`, for which the molecule was classed as active.
The value for `CCC(=O)Nc1cccc(C(=O)/C=C/c2cc(Br)ccc2OC)c1` was “active”; that for `CCCS(=O)(=O)c1nnnn1-c1cccc(OC)c1` was “active”.
The value for `NC(=S)N/N=C\c1c(OCc2ccccc2Cl)ccc2ccccc12` was “active”; that for `O=C(OCn1ncc(Cl)c(Cl)c1=O)c1cccc(C(F)(F)F)c1` was “active”; that for `COc1cccc(-c2coc3c(C)c4oc(=O)c(CCC(=O)O)c(C)c4cc23)c1` was “active”.
